Results filed as inconclusive are left out. Entries that show only a call come without a potency. Active and inactive are the calls of the source. Calls come from the whole dose curve; as a rule, active = well fitted inhibition curve with a large enough effect; inconclusive = small, poorly fitted or top-dose-only effect; inactive = no such curve, though single readings can be large or run the other way.

The nature of the test: Counterscreen qHTS assay for inhibitors of N-terminal methyltransferase 1 (NTMT1): SPKRIA Counterscreen Assay. Particulars: biochemical qHTS; series mostly up to 99.2 µM. The essentials: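 SPKRIA MTase-Glo counterscreen: compounds preincubated 15 min, then SPKRIA substrate (1 uM final) 30 min at RT. SAH converted to luminescence; data normalized to positive control, fitted to 4-parameter Hill equation.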
(Counterscreens check selectivity or assay interference.)
`Cc1cc2c(s1)c1cnn(Cc3cccc(C)c3F)c(=O)c1n2C`: the Potency result is “inactive”.
As to `CCCn1c(/C=C/c2ccccc2)nc2ccccc21`, the Potency entry is “inactive”.
The result for `NC(=O)C1CCN(c2nc(-c3cccc4ccccc34)cs2)CC1` reads “inactive”; that for `O=C(c1ccc(/C=C/c2n[nH]c3ccccc23)cc1)N1CCNCC1`, “inactive”; that for `O=c1cc(-c2ccccc2)oc2ccc(O)cc12`, 31.6 µM (active).
For `O=C(Nc1noc2ccccc12)c1c(F)cccc1F`, the Potency entry was “inactive”.
For the molecule `CC(=O)Nc1sc2c(c1-c1nc3ccccc3s1)CNC2`, the Potency result was “inactive”.
Take `COc1cccc(C(=O)Nc2nc3c(s2)CCCC3)c1`: the Potency was 50.1 µM (active).
The result for `Clc1ccc2ncc(-c3cccc(NC4CCNC4)n3)n2c1` (stereo unspecified) reads “inactive”; that for `Nc1nc2c(s1)C(c1ccccc1Cl)CC(=O)N2` (stereo unspecified), “inactive”; that for `COc1ccc(C(=O)Nc2onc3c2CCCC3)cc1`, “inactive”.
Take `O=c1cc(-c2ccccc2)oc2ccccc12`: the Potency was 112 µM (active).
For `Nc1ccc2nc(-c3ccc(O)cc3)sc2c1`, the Potency was 44.7 µM (active).
As to `COc1cccc(/C=C/c2nc(C#N)c(NCCN(C)C)o2)c1`, the Potency entry was “inactive”.
In the case of `COc1ccc(C(=O)Nc2noc3ccccc23)cc1`, the Potency is 39.8 µM (active).
In the case of `CC(=O)Nc1sc2c(c1-c1ccc3scnc3c1)CCNC2`, the Potency entry was “inactive”.

Values taken from PubChem BioAssay AID1645879 (National Center for Advancing Translational Sciences (NCATS), 2021).
